Experiments:
HCC1937 = test: relative cell viability, compound + erastin, vs DMSO (fraction of DMSO control); higher = less growth inhibition; settings: 72 h
MDA-MB-231 = test: as above; settings: 72 h
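Further: viability read by CCK-8 kit in 96-well plates, part of a combination screen pairing lipid-metabolism-targeting compounds with erastin.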

SMILES	relative cell viability (HCC1937)	relative cell viability (MDA-MB-231)
CC1(C)CC[C@]2(C(=O)O[C@@H]3O[C@H](CO)[C@@H](O)[C@H](O)[C@H]3O)CC[C@]3(C)C(=CC[C@@H]4[C@@]5(C)CC[C@H](O[C@@H]6O[C@H](C(=O)O)[C@@H](O)[C@H](O)[C@H]6O[C@@H]6O[C@H](CO)[C@@H](O)[C@H](O)[C@H]6O)C(C)(C)[C@@H]5CC[C@]43C)[C@@H]2C1 [Ginsenoside Ro] + CCOc1ccccc1-n1c(C(C)N2CCN(C(=O)COc3ccc(Cl)cc3)CC2)nc2ccccc2c1=O [erastin]	0.703	0.726
Cc1cnc(C(=O)NCCc2ccc(S(=O)(=O)NC(=O)NC3CCCCC3)cc2)cn1 [Glipizide] + CCOc1ccccc1-n1c(C(C)N2CCN(C(=O)COc3ccc(Cl)cc3)CC2)nc2ccccc2c1=O [erastin]	0.732	0.843
CCNC1(C(N)=O)CCN(c2ncnc3c2nc(-c2ccccc2Cl)n3-c2ccc(Cl)cc2)CC1 [Otenabant] + CCOc1ccccc1-n1c(C(C)N2CCN(C(=O)COc3ccc(Cl)cc3)CC2)nc2ccccc2c1=O [erastin]	0.441	0.459
COc1cc(N(C)C)cc(CN(C)CCc2ccc([N+](=O)[O-])cc2)c1O [CDC25 Phosphatase Inhibitor I] + CCOc1ccccc1-n1c(C(C)N2CCN(C(=O)COc3ccc(Cl)cc3)CC2)nc2ccccc2c1=O [erastin]	0.663	0.781
Cc1c(C)c2c(c(C)c1O)CCC(C)(COc1ccc(CC3SC(=O)NC3=O)cc1)O2 (stereo not drawn) [Troglitazone] + CCOc1ccccc1-n1c(C(C)N2CCN(C(=O)COc3ccc(Cl)cc3)CC2)nc2ccccc2c1=O [erastin]	0.641	0.669
O=C(O)CC[C@H](O)C(=O)O [L-2-Hydroxyglutaric acid disodium] + CCOc1ccccc1-n1c(C(C)N2CCN(C(=O)COc3ccc(Cl)cc3)CC2)nc2ccccc2c1=O [erastin]	0.747	0.701
CCCc1cc(-c2nc(-c3ccc(NS(C)(=O)=O)cc3)cs2)ccn1 + CCOc1ccccc1-n1c(C(C)N2CCN(C(=O)COc3ccc(Cl)cc3)CC2)nc2ccccc2c1=O [erastin]	0.394	0.651
CN(C)C(=O)Nc1cccc(-c2ccc(N(C)C)cc2)c1 [Atglistatin] + CCOc1ccccc1-n1c(C(C)N2CCN(C(=O)COc3ccc(Cl)cc3)CC2)nc2ccccc2c1=O [erastin]	0.438	1.06
CC(C)CCC[C@@H](C)[C@H]1CC[C@H]2[C@@H]3CC=C4C[C@@H](O)CC[C@]4(C)[C@H]3CC[C@]12C [Cholesterol] + CCOc1ccccc1-n1c(C(C)N2CCN(C(=O)COc3ccc(Cl)cc3)CC2)nc2ccccc2c1=O [erastin]	0.901	0.953
CC(C)c1c(C(=O)Nc2ccccc2)c(-c2ccccc2)c(-c2ccc(F)cc2)n1CC[C@@H](O)C[C@@H](O)CC(=O)O [Atorvastatin Calcium] + CCOc1ccccc1-n1c(C(C)N2CCN(C(=O)COc3ccc(Cl)cc3)CC2)nc2ccccc2c1=O [erastin]	0.357	0.337
C=C(C)[C@@H]1CCC2=CC(=O)C[C@@H](C)[C@]2(C)C1 [Nootkatone] + CCOc1ccccc1-n1c(C(C)N2CCN(C(=O)COc3ccc(Cl)cc3)CC2)nc2ccccc2c1=O [erastin]	0.577	0.706
CC[C@H]1[C@@H](O)[C@@H]2[C@H](CC[C@]3(C)[C@@H]([C@H](C)CCC(=O)O)CC[C@@H]23)[C@@]2(C)CC[C@@H](O)C[C@@H]12 [Obeticholic Acid] + CCOc1ccccc1-n1c(C(C)N2CCN(C(=O)COc3ccc(Cl)cc3)CC2)nc2ccccc2c1=O [erastin]	0.616	0.771
CC(C)=CCC[C@](C)(O)[C@H]1CC[C@]2(C)[C@@H]1[C@H](O)C[C@@H]1[C@@]3(C)CC[C@H](O)C(C)(C)[C@@H]3[C@@H](O)C[C@]12C [(20S)-Protopanaxatriol] + CCOc1ccccc1-n1c(C(C)N2CCN(C(=O)COc3ccc(Cl)cc3)CC2)nc2ccccc2c1=O [erastin]	0.772	0.397
O=C1/C(=C/c2cccs2)CC/C1=C\c1cccs1 + CCOc1ccccc1-n1c(C(C)N2CCN(C(=O)COc3ccc(Cl)cc3)CC2)nc2ccccc2c1=O [erastin]	0.514	0.658

Reference: the supplement of paper PMC9492666
